Screening data: PubChem, National Center for Advancing Translational Sciences (NCATS)
Compounds with a hit are over-represented: about 17% of the library has one in this group of screens.
DT40 TDP1 no CPT: qHTS for Inhibitors of human tyrosyl-DNA phosphodiesterase 1 (TDP1): qHTS in cells in absence of CPT; DT40 Tdp1-/- hTDP1 cells, no CPT, ATP luminescence, 48 h; Potency, µM (titrated, usually from 46.2 µM), for the others: top-dose activity change, negative = growth inhibition, hits mostly inhibitors; 15% of 420,000 active; also: % is scaled to controls: 0 for no effect and ±100 for the full control effect; nearly all actives have a fitted effect of over 55% in size
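Luminescent ATP content (CellTiter-Glo) served as the growth readout. Knockout chicken DT40 cells expressing human TDP1 were exposed to compounds without camptothecin for a minimum 48 hr at 37 °C.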
ClpP mod: qHTS Assay for Activators of ClpP. ATP-dependent Clp protease proteolytic subunit (Bacillus subtilis (strain 168)), P80244. purified B. subtilis ClpP, FRET peptide cleavage, 20 min. Potency, µM (doses to about 57.5 µM), for inactives: at the top dose activity change, negative = active. 1.9% of 340,000 active; active = well fitted falling curve with a large enough effect; inconclusive = small, poorly fitted or top-dose-only effect; inactive = no such curve, though single readings can be large or run the other way; also: the source files actives as falling curves though it sought activators and does not explain the sign; nearly all actives have a fitted effect of over 65% in size
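Purified B. subtilis ClpP, 10 microg/mL final in Tris/HCl pH8 with KCl, BSA, glycerol and Tween-20, cleaved an Abz/nitrotyrosine-quenched decapeptide. Fluorescence (ex 320, em 430) was read at 0 and 20 min at room temperature. Delta was normalized to 5.8 microM ADEP and DMSO/no-enzyme controls.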
TDP1 cell CPT: qHTS for Inhibitors of human tyrosyl-DNA phosphodiesterase 1 (TDP1): qHTS in cells in presence of CPT; chicken DT40 Tdp1-/-;hTDP1 cells + 20 nM CPT, ATP luminescence, 48 h; Potency, µM (top dose mostly 46.2 µM), for the others: top-dose activity change, negative = growth inhibition, usual class: inhibitors; 12% of 420,000 active; also: % is scaled to controls: 0 for no effect and ±100 for the full control effect; nearly all actives have a fitted effect of over 55% in size
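Chicken DT40 Tdp1-/- cells complemented with human TDP1, 400 cells/well, exposed to compounds plus 20 nM camptothecin for at least 48 h at 37 C; viability read as ATP content by CellTiter-Glo luminescence.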
TDP1 inh: qHTS Assay for Inhibitors of Tyrosyl-DNA Phosphodiesterase (TDP1); Tyrosyl-DNA phosphodiesterase 1 (Homo sapiens), Q9NUW8; recombinant TDP1, AlphaScreen DNA substrate cleavage; Potency, µM (doses to about 130 µM), for the others: at the highest dose activity change, negative = inhibition, actives largely listed as inhibitors; 0.28% of 350,000 active; AID 485290, 2010; also: % is scaled to controls: 0 for no effect and ±100 for the full control effect; nearly all actives have a fitted effect of over 40% in size
Target sequence (Q9NUW8 whole entry, looked up): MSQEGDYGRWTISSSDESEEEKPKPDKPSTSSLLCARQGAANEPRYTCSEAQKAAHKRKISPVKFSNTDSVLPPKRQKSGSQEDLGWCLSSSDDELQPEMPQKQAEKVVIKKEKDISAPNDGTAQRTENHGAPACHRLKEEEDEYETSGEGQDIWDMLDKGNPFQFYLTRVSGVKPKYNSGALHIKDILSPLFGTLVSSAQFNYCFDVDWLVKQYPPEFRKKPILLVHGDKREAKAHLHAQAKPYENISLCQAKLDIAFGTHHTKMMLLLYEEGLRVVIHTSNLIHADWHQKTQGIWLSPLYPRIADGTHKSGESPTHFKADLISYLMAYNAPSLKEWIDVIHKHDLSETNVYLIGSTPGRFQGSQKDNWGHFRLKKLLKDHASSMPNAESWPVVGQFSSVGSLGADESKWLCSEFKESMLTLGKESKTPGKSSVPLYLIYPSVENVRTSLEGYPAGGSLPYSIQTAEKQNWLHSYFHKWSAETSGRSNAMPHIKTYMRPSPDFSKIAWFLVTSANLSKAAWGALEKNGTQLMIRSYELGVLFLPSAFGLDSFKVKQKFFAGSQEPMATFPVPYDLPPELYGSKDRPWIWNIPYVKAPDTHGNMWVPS
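Enzyme-compound mixtures sat 15 min at room temperature, followed by a 5 min reaction with 15 nM final substrate and 10 min with AlphaScreen beads. Recombinant human Tdp1 was used at 1 nM final.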
Active calls of the source: *; ? = inconclusive; / = no result shown; [ ] = remark or other dose. Unless noted, calls follow the shape of the dose curve; as a rule, active = well fitted curve in the direction sought with a large enough effect; inconclusive = small, poorly fitted or top-dose-only effect, or another doubt; inactive = no such curve, though single readings can be large; an effect the other way counts as inactive or inconclusive. Potency is read from the fitted curve at half-maximal effect.

SMILES | DT40 TDP1 no CPT | ClpP mod | TDP1 cell CPT | TDP1 inh
CC(OC(=O)C1CCCCC1)C(=O)Nc1ccc(S(N)(=O)=O)cc1 (stereo not given) | -4% | 1% | -1% | 1%
Cc1cc(C)nc(Nc2ccc(N3CCOCC3)cc2)n1 | -11% | 18% | -13% | 7%
CCOC(=O)CN(Cc1ccccc1)C(=O)OC(C)(C)C | / | / | / | 4%
CCCCC1C(=O)N(c2ccccc2)N(c2ccc(O)cc2)C1=O (stereo not given) | 0.58µM* | -2% | 1µM* | -10%[56.1 µM]
O=C(Nc1ccncc1Cl)c1ccncc1 | 9% | -2% | -14% | 4%
CC(C)COC(=O)C(C#N)c1nc2ccccc2nc1N1CCN(Cc2ccccc2)CC1 (stereo not given) | ? | -5% | ? | 3%
Cc1ccc2ncnc(NCc3ccco3)c2c1 | 4.5µM* | -5% | 7.1µM* | 7%
CCN1C(=O)C(C(=O)Nc2ccc(OC)cc2)C2CC1(C)Oc1ccccc12 (stereo not given) | -21% | 1% | -14% | 3%
Cc1cc(OCC(O)CNC(C)c2ccccc2)ccc1C(C)C (stereo not given) | 23µM* | 1% | 23µM* | /
CCCCCCCCN1C(=O)[C@H](CC(=O)NCCCCc2ccccc2)C[C@@]2(C(=O)OCC)CCCC=C12 | ? | -4% | ? | /
CC1(C(=O)NS(=O)(=O)C2CC2)CCCN(C(=O)c2ccc3c(c2)OCO3)C1 (stereo not given) | 5.8µM* | 1% | 7.3µM* | /
CSc1ncnc2c1ncn2CCCNCC(c1ccccc1)c1ccccc1 | 26µM* | 1% | ? | /
O=C(O)c1ccccc1Nc1cc(Cl)cc(Cl)c1 | / | / | / | 11%
CN1CCN(c2ccc(Nc3ccnc4cc(Cl)ccc34)cc2)CC1 | 5.8µM* | / | 4.6µM* | 1%
O=C(CS(=O)(=O)c1cccc2nsnc12)N1CCN(c2ccccc2)CC1 | ? | -3% | -18% | 0%
CCOC(=O)c1cnn(-c2nc(-c3ccccc3F)cs2)c1C(F)(F)F | 1% | 35µM* | -17% | 0%
COc1cc(OC)c(NC(=O)N2CCc3cc(S(=O)(=O)N4CCC(C)CC4)ccc32)cc1Cl | 8.2µM* | ? | 10µM* | 0%
CCOC(=O)N1CCN(C(=O)c2ccc(NS(C)(=O)=O)cc2)CC1 | -5% | -2% | -4% | 9%
CCOc1cc(N2CCOCC2)c(OCC)cc1NC(=O)C(NC(=O)c1ccco1)C(C)C (stereo not given) | 12µM* | -4% | -27% | 1%
CCNC(=O)C1(C)CCCN1Cc1ccccc1Cl (stereo not given) | ? | -1% | 23µM* | /
CCc1ccc(NC(=O)CN(Cc2ccccc2)S(=O)(=O)c2ccc3nc(C)sc3c2)cc1 | ? | 1% | ? | 6%
Cc1ccc([C@H]2C[C@@H](O)[C@H](n3cc(C4CC4)nn3)CN2C(=O)c2cccs2)cc1 | 21µM* | 1% | ? | /
CCCCS/C(N)=N/N=C/c1ccccc1O | ? | -1% | ? | 9%
CCCc1nn(C)c2c(=O)[nH]c(-c3cc(S(=O)(=O)N4CCN(C)CC4)ccc3OCC)nc12 | -12% | 2% | -8% | 7%
Cn1c(N)c(C(=O)COC(=O)c2ccccc2C(=O)c2ccc(Cl)c([N+](=O)[O-])c2)c(=O)n(C)c1=O | 18µM* | 3% | ? | 0%
SMILES | DT40 TDP1 no CPT | ClpP mod | TDP1 cell CPT | TDP1 inh
Cc1nn2c(C(F)(F)F)cc(-c3ccc(OC(C)C)cc3)nc2c1C#N | -26% | 5µM* | -15% | -4%
CCN1CCN(C(=O)c2cc3c(=O)n(C)c4ccccc4c3n2C)CC1 | -9% | -19% | 6% | 8%
COc1ccc(C(=O)CC(=O)c2ccccc2O)cc1OC | ? | / | ? | 0%
COc1cccc(NC2=C(Cl)C(=O)OC2OC(=O)c2ccco2)c1 (stereo not given) | 15µM* | / | 12µM* | 3%
Nc1c(C(=O)OCC2CCCO2)c2nc3ccccc3nc2n1C1CCCC1 (stereo not given) | 12µM* | 25µM* | ? | 3%
CCCOc1ccc(NC(=O)CC2C(=O)N(c3ccccc3)C(=O)N2Cc2ccc(F)cc2)cc1 (stereo not given) | 21µM* | -1% | 16µM* | 8%
COC(=O)c1ccc(NC(=O)c2nc(SCc3ccccc3F)ncc2Cl)cc1 | 18µM* | -10% | ? | /
COc1ccc(/C=N/NC(=S)Nc2ccccc2)cc1COc1ccc(F)cc1F | -27% | 35µM* | 9% | 0%
CCN(CC)c1ccc(/C=N\NC(N)=O)cc1 | -21% | 25µM* | -21% | 2%
CN(c1cccc(NC(=O)CSc2ccc(Cl)cc2)c1)S(C)(=O)=O | 11µM* | 1% | 10µM* | -1%
COc1ccccc1-c1nc(C#N)c(N2CCN(C(c3ccccc3)c3ccccc3)CC2)o1 | 23µM* | ? | 16µM* | -6%
CC(=O)Nc1ccc(-c2nc3cc(Cl)ccc3o2)cc1 | -19% | / | -19% | /
CCOCc1cn(CC(=O)c2ccc([N+](=O)[O-])cc2)c(C)nc1=N | ? | 0% | 23µM* | 4%
CCOc1ccccc1CNC(=O)CN1C(=O)c2cccnc2Oc2ccc(C)cc21 | ? | -2% | ? | 2%
CC(=O)Nc1ccccc1OCc1cnc(Cl)s1 | 1% | / | 4% | 0%
C=CCn1c(CCc2cc(C(C)(C)C)c(O)c(C(C)(C)C)c2)n[nH]c1=S | ? | / | ? | 7%
NC(C(=O)O)c1ccc(P(=O)(O)O)cc1 (stereo not given) | -7% | / | -4% | -6%
